Results on one sequence are retold here after publication PMC7862700, “An all-to-all approach to the identification of sequence-specific readers for epigenetic DNA modifications on cytosine”.

Common to all, as to assay: DAPPL (digital affinity profiling via proximity ligation, sequencing); 10 mM Tris-HCl pH 7.5, 50 mM NaCl, 1 mM DTT, 4% glycerol, room temperature, 30 min; GST-TFs on glutathione beads, 16-mer random dsDNA library, 0.1% formaldehyde crosslink after washing; high values mean tight binding
For one test, the target named is T1, FEV (Homo sapiens, UniProt Q99581 1-238).
T1 sequence: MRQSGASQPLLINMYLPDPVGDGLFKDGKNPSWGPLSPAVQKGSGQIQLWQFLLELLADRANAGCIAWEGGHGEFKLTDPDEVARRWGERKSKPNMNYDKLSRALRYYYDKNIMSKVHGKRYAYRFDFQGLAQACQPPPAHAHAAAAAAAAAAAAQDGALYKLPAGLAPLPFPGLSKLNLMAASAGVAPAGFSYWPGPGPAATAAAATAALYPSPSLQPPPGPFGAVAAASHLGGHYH
The settings on record: protein: recombinant; tags: N-terminal GST; dsDNA, one strand shown. In short, it runs like this:
(§1)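 Human transcription factors were made in yeast as GST fusions, captured on glutathione beads and barcoded with DNA. With a tag-only sample included, the pool was incubated with 200 nmole of a random double-stranded 16-mer DNA library in Tris/NaCl/DTT/glycerol buffer at room temperature for 30 min, then crosslinked with 0.1% formaldehyde after washing, ligated by proximity, amplified and sequenced. For binding signal, each hexamer's read frequency for a factor is divided by its frequency for the tag-only sample.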

Another test addresses ETV5 (Homo sapiens, UniProt P41161 1-510). The settings on record: protein: recombinant; tags: N-terminal GST; dsDNA, one strand shown. In short, it runs like this:
as §1

For the next test, the target named is HSF1 (Homo sapiens, UniProt Q00613 1-529). The settings on record: protein: recombinant; tags: N-terminal GST; chain copies: 3; dsDNA, one strand shown. Put shortly: as §1
HSF1, sequence (Q00613 whole entry): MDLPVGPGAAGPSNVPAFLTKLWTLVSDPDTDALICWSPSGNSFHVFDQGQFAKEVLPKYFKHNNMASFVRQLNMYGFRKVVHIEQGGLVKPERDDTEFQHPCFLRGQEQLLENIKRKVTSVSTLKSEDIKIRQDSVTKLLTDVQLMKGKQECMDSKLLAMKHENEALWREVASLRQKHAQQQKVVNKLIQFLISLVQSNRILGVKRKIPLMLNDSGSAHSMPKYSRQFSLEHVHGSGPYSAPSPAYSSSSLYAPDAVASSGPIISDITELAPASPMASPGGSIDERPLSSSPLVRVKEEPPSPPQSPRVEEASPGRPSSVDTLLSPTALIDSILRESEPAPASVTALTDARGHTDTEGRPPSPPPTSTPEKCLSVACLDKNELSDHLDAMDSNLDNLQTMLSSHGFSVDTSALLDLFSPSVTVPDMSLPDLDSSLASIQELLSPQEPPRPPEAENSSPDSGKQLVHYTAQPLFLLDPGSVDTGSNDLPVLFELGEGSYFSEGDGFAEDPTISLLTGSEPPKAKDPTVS
In a further test the target is T2, SPIC (Homo sapiens, UniProt Q8N5J4 1-248).
T2 sequence: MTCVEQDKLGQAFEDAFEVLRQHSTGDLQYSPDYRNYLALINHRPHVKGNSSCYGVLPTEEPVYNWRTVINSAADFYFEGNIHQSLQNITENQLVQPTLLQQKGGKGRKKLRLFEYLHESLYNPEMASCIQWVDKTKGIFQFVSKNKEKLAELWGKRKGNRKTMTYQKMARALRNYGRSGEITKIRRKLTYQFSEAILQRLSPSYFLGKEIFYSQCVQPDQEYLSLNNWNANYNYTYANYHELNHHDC
The settings on record: protein: recombinant; tags: N-terminal GST; dsDNA, one strand shown. In short, it runs like this: as §1

In another test the target is ELF4 (Homo sapiens, UniProt Q99607 1-663). The settings on record: protein: recombinant; tags: N-terminal GST; dsDNA, one strand shown. Put shortly: as §1
ELF4, sequence (Q99607 whole entry): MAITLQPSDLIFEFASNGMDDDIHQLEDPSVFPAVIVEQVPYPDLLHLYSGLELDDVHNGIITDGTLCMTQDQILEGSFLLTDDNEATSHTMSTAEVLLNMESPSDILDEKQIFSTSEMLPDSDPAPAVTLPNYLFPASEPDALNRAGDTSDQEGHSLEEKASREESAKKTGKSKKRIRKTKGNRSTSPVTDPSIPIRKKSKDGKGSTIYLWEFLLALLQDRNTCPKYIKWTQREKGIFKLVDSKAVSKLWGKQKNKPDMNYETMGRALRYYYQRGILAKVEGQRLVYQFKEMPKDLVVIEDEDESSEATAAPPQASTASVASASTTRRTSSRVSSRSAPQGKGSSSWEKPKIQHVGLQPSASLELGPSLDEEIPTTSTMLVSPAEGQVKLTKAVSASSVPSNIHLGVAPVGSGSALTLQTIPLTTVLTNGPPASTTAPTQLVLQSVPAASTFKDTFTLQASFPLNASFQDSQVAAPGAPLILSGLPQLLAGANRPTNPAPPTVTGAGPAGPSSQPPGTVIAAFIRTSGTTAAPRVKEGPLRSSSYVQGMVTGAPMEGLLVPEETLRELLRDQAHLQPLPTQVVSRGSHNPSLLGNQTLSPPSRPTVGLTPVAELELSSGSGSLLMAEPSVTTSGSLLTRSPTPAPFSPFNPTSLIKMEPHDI
The next test deals with T3, ELK4 (Homo sapiens, UniProt P28324-2 1-405).
T3 sequence: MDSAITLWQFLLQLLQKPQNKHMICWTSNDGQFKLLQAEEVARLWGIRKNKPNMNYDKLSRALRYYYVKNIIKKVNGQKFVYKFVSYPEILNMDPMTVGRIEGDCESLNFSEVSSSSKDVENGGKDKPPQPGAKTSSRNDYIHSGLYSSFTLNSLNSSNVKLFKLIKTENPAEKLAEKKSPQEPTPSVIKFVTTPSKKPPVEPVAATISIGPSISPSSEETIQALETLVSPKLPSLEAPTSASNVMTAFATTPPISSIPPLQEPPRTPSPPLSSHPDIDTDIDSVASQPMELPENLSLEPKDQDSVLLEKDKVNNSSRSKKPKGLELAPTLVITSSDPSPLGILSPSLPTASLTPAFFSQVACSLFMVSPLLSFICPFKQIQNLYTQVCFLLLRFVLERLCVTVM
The settings on record: protein: recombinant; tags: N-terminal GST; dsDNA, one strand shown. In short, it runs like this:
as §1

The target of the next test is T4, ETV2 (Homo sapiens, UniProt O00321 1-342).
T4 sequence: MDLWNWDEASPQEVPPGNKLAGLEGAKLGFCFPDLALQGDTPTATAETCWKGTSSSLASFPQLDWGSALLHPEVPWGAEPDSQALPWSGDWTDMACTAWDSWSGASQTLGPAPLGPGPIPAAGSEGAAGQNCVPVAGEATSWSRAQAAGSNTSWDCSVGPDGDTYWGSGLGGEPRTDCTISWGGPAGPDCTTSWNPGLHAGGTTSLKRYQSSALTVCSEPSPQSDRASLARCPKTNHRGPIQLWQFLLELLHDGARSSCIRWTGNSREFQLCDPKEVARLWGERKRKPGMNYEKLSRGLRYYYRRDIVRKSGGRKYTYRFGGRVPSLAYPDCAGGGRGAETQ
The settings on record: protein: recombinant; tags: N-terminal GST; dsDNA, one strand shown. Put shortly:
as §1

For another test, the target named is T5, ELF3 (Homo sapiens, UniProt P78545 1-371).
T5 sequence: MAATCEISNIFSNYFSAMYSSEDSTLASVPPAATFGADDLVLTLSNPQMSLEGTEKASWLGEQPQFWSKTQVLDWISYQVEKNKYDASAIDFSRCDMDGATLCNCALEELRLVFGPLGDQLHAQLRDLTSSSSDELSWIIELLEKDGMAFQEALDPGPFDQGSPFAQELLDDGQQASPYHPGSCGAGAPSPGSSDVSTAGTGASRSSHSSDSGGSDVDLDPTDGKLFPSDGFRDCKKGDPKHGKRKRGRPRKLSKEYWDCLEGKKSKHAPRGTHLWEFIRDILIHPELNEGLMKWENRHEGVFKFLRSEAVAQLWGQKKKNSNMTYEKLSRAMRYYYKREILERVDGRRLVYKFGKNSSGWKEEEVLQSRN
The settings on record: protein: recombinant; tags: N-terminal GST; dsDNA, one strand shown. In short, it runs like this:
as §1

The target of another test is CRX (Homo sapiens, UniProt O43186 1-299). The settings on record: protein: recombinant; tags: N-terminal GST; dsDNA, one strand shown. Put shortly: as §1
CRX, sequence (O43186 whole entry): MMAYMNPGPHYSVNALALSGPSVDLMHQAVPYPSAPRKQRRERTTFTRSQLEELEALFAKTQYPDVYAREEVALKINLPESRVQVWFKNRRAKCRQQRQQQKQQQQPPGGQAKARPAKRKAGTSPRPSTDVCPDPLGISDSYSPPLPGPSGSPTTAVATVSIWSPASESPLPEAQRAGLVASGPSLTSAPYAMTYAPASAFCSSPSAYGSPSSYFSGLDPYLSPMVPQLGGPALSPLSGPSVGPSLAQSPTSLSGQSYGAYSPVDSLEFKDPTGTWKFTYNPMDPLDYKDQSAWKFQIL
The next test addresses ETV1 (Homo sapiens, UniProt P50549 1-477). The settings on record: protein: recombinant; tags: N-terminal GST; dsDNA, one strand shown. Put shortly: as §1
The target in another test is T6, ERF (Homo sapiens, UniProt P50548 1-548).
T6 sequence: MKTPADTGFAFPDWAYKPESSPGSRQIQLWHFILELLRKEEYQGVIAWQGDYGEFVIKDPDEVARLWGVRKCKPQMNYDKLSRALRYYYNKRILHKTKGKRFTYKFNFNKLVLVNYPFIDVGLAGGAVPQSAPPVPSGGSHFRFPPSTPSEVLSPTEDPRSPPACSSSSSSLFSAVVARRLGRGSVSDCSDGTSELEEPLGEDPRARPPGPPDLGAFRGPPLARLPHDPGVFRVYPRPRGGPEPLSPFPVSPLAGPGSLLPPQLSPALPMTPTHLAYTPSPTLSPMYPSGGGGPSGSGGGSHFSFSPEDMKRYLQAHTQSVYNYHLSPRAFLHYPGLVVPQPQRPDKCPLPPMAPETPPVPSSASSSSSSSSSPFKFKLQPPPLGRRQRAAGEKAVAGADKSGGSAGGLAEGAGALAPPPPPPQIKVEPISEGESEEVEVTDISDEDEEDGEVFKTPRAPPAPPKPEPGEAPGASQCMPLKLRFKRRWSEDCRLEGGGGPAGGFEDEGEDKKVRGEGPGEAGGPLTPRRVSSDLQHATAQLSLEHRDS
The settings on record: protein: recombinant; tags: N-terminal GST; dsDNA, one strand shown. In short, it runs like this: as §1

The target in another test is T7, ETV3L (Homo sapiens, UniProt Q6ZN32 1-361).
T7 sequence: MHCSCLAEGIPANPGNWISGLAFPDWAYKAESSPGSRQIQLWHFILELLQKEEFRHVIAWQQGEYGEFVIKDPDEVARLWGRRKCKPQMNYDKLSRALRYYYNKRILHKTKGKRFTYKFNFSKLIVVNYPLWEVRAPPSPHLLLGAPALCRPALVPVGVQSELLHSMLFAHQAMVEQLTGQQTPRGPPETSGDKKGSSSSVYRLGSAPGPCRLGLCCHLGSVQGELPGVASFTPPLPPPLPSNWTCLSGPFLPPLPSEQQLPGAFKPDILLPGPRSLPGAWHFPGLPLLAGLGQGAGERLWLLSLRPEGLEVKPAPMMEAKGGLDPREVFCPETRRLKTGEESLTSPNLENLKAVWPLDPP
The settings on record: protein: recombinant; tags: N-terminal GST; dsDNA, one strand shown. In short, it runs like this:
as §1

The next test concerns the target T8, ETS2 (Homo sapiens, UniProt P15036 1-469).
T8 sequence: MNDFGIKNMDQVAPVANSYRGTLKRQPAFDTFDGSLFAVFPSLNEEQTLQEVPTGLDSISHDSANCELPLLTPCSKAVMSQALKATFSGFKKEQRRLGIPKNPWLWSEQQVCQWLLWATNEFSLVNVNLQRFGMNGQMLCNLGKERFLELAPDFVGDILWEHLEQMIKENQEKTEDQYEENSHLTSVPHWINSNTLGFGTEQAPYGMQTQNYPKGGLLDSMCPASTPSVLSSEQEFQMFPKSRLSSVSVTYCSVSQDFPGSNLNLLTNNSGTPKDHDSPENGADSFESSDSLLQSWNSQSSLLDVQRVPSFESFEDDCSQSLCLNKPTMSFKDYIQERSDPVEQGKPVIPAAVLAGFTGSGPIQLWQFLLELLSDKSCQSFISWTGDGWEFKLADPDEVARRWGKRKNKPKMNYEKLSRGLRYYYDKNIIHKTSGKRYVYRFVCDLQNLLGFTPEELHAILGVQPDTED
The settings on record: protein: recombinant; tags: N-terminal GST; dsDNA, one strand shown. Put shortly: as §1

Another test addresses T9, SPDEF (Homo sapiens, UniProt O95238 1-335).
T9 sequence: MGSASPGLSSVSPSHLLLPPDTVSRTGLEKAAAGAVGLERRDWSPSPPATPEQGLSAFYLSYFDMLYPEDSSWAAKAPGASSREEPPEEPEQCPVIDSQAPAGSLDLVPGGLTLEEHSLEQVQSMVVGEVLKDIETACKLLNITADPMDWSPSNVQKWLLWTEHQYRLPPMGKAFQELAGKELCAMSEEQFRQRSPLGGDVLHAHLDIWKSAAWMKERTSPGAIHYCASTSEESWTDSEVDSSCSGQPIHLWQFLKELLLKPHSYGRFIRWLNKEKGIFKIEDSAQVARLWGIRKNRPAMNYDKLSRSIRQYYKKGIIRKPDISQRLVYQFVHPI
The settings on record: protein: recombinant; tags: N-terminal GST; dsDNA, one strand shown. Put shortly:
as §1

For the next test, the target named is T10, ETV7 (Homo sapiens, UniProt Q9Y603 1-341).
T10 sequence: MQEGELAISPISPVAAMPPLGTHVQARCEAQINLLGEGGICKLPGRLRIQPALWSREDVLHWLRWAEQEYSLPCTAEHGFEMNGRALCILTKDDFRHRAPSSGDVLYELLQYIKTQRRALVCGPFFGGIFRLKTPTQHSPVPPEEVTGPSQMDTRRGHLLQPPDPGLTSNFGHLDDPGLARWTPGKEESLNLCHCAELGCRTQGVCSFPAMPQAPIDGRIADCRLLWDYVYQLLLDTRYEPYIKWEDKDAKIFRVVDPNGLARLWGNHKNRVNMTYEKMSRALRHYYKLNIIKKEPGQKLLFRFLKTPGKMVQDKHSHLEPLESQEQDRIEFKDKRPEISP
The settings on record: protein: recombinant; tags: N-terminal GST; dsDNA, one strand shown. Put shortly:
as §1

In a further test the target is T11, ELF5 (Homo sapiens, UniProt Q9UKW6-2 1-255).
T11 sequence: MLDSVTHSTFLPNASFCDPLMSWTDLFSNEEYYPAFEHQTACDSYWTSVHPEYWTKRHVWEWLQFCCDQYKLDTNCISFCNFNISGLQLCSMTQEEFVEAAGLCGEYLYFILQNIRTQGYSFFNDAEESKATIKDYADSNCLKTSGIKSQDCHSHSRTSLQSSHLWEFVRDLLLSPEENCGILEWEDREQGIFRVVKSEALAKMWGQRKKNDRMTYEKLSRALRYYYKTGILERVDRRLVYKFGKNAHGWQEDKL
The settings on record: protein: recombinant; tags: N-terminal GST; dsDNA, one strand shown. Put shortly: as §1

Another test deals with T12, ETV3 (Homo sapiens, UniProt P41162-2 1-143).
T12 sequence: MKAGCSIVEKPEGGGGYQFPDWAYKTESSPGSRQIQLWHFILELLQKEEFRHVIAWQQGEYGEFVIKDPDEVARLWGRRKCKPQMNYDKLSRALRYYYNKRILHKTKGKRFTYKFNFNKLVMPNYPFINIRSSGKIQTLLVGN
The settings on record: protein: recombinant; tags: N-terminal GST; dsDNA, one strand shown. In short, it runs like this: as §1

The target of another test is ETV6 (Homo sapiens, UniProt P41212 1-452). The settings on record: protein: recombinant; tags: N-terminal GST; dsDNA, one strand shown. Put shortly: as §1
ETV6, sequence (P41212 whole entry): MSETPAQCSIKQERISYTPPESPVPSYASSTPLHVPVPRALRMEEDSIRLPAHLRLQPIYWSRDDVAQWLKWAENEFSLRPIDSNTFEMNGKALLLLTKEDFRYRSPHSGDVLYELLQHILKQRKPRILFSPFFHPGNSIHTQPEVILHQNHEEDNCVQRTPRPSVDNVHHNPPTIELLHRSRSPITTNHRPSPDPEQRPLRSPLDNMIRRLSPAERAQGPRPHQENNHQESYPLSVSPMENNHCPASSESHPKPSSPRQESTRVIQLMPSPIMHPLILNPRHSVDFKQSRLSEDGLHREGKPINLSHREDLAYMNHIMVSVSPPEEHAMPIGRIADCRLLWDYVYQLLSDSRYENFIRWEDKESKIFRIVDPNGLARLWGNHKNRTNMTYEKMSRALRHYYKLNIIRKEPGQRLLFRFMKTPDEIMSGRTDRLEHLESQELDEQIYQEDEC

ETV5, sequence (P41161 whole entry): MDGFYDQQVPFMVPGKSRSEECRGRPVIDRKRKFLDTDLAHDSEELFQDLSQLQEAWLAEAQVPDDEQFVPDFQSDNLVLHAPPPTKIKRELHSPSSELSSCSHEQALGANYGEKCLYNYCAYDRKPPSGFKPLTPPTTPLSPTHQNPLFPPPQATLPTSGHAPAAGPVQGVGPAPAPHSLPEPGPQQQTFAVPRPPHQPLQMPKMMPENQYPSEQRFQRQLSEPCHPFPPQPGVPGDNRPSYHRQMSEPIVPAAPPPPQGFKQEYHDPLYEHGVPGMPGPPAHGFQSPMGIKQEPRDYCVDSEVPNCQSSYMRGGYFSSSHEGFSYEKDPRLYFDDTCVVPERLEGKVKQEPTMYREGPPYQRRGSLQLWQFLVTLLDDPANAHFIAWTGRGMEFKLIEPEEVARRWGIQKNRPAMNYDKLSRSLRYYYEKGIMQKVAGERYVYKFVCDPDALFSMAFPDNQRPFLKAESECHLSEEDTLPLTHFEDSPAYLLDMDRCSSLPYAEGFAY
ETV1, sequence (P50549 whole entry): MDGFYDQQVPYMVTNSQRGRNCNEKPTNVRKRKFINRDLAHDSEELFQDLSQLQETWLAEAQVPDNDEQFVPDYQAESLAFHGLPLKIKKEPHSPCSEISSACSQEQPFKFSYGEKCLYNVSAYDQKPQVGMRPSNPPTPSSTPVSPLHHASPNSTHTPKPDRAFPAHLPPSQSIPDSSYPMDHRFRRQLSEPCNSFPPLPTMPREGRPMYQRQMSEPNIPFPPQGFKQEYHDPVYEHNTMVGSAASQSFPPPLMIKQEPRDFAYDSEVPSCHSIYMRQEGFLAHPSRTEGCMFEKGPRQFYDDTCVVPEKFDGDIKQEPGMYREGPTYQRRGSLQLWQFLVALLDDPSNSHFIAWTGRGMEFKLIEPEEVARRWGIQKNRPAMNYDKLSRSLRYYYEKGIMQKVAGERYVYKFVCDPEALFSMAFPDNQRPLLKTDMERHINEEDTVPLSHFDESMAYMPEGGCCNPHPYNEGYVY

As for TCTGCC, the binding signal is 1.38 fold enrichment (6-mer frequency, TF over GST control) with FEV; 1.27 fold enrichment (6-mer frequency, TF over GST control) with ETV5; 1.35 fold enrichment (6-mer frequency, TF over GST control) in the test with HSF1; 1.31 fold enrichment (6-mer frequency, TF over GST control) in the test with SPIC; 1.53 fold enrichment (6-mer frequency, TF over GST control) with ELF4; 1.59 fold enrichment (6-mer frequency, TF over GST control) in the test with ELK4. Further, the binding signal is 1.24 fold enrichment (6-mer frequency, TF over GST control) in the test with ETV2; 1.28 fold enrichment (6-mer frequency, TF over GST control) in the test with ELF3; 1.21 fold enrichment (6-mer frequency, TF over GST control) with CRX; 1.36 fold enrichment (6-mer frequency, TF over GST control) with ETV1; 1.35 fold enrichment (6-mer frequency, TF over GST control) with ERF; 1.31 fold enrichment (6-mer frequency, TF over GST control) in the test with ETV3L. Moreover, the binding signal with ETS2 was 1.45 fold enrichment (6-mer frequency, TF over GST control); in the test with SPDEF, 1.26 fold enrichment (6-mer frequency, TF over GST control); in the test with ETV7, 1.49 fold enrichment (6-mer frequency, TF over GST control); with ELF5 it was 1.31 fold enrichment (6-mer frequency, TF over GST control); with ETV3 it was 1.35 fold enrichment (6-mer frequency, TF over GST control); with ETV6 it was 1.32 fold enrichment (6-mer frequency, TF over GST control).
